Assay outcomes deposited in PubChem by National Center for Advancing Translational Sciences (NCATS).
TDP1 cell noCPT: qHTS for Inhibitors of human tyrosyl-DNA phosphodiesterase 1 (TDP1): qHTS in cells in absence of CPT; DT40 Tdp1-/- hTDP1 cells, no CPT, ATP luminescence, 48 h; Potency, µM (top dose mostly 46.2 µM), inactives show top-dose activity change, negative = growth inhibition, most hits filed as inhibitors; 420,000 tested, 15% active; AID 686978, 2013; also: potency is read from the fitted curve at half-maximal effect; nearly all actives have a fitted effect of over 55% in size
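Cells were dispensed at 400 per well, compounds added by pin tool, plates incubated ≥48 hr at 37 °C, then CellTiter-Glo added for 30 min at room temperature before luminescence reading. Line: DT40 Tdp1-/- complemented with hTDP1; camptothecin omitted.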
Gal4-VP16 FLuc: inhibits Gal4-VP16 luciferase reporter, ROR gamma counter-screen; Drosophila S2 Gal4-VP16 UAS-luciferase, luminescence, 20 h; Potency, µM (doses to about 53.6 µM), for the others: at the highest dose activity, negative = inhibition, usual class: inhibitors; 310,000 tested, 3.5% active; AID 2546;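 also: Gal4-VP16 expression switched on by copper sulfate through the metallothionein promoter; potency is read from the fitted curve at half-maximal effect; nearly all actives have a fitted effect of over 50% in size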
DT40 TDP1 CPT: growth inhibition of DT40 Tdp1-/-;hTDP1 cells with camptothecin (screen for TDP1 inhibitors) | chicken DT40 Tdp1-/-;hTDP1 cells + 20 nM CPT, ATP luminescence, 48 h | Potency, µM (highest dose often 46.2 µM), for inactives: top-dose activity change, negative = growth inhibition, actives largely listed as inhibitors | 420,000 tested, 12% active | AID 686979; also: potency is read from the fitted curve at half-maximal effect; nearly all actives have a fitted effect of over 55% in size
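Cell growth measured by CellTiter-Glo luminescence after a minimum 48 h, 37 C compound exposure with 20 nM CPT in Tdp1-knockout DT40 cells stably expressing hTDP1, seeded 400/well; qHTS titration format.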
IL-1B inflam inh: blocks inflammasome-driven IL-1 beta release; THP-1 LPS/ATP IL-1B secretion, AlphaLISA, 16 h; active compounds read low; activity change, % at 57.5 µM; 360,000 tested, 4.7% active; AID 743279; in the data active = activity change below about -50%; inconclusive = mostly about -30% to -49%
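THP-1 cells pretreated 1 hr with compounds (up to 57.5 uM final), then stimulated with LPS (250 ng/mL final) plus ATP (1.25 mM final); secreted IL-1B measured by AlphaLISA after 16 hr, decreased signal indicating inhibition.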
LDHA inh: LDHA (human) enzyme inhibition | P00338 | purified LDHA, NADH/diaphorase-resazurin fluorescence; active compounds read low | activity change, % (values are at about 110 or 230 µM) | 480,000 tested, 0.15% active | AID 1347041; in the data active = activity change below about -30%; inconclusive = mostly about -25% to -30%;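 also: plate controls were DMSO wells for no effect and wells without enzyme for full effect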
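Enzyme activity of human lactate dehydrogenase 5 (2 nM; 0.06 mM NADH, 0.2 mM pyruvate, 5 min, RT) is measured via a resazurin/diaphorase fluorescence readout of residual NADH.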
RORgamma inh: ROR gamma (mouse) transcription inhibition; P51450; Drosophila S2 Gal4-RORgamma UAS-luciferase reporter, 20 h; Potency, µM (doses to about 53.6 µM), for the others: top-dose activity change, negative = inhibition, most hits filed as inhibitors; 310,000 tested, 5.4% active; AID 2551; also: potency is read from the fitted curve at half-maximal effect; nearly all actives have a fitted effect of over 60% in size
Target sequence (P51450 whole entry, looked up, the tested form may be a part): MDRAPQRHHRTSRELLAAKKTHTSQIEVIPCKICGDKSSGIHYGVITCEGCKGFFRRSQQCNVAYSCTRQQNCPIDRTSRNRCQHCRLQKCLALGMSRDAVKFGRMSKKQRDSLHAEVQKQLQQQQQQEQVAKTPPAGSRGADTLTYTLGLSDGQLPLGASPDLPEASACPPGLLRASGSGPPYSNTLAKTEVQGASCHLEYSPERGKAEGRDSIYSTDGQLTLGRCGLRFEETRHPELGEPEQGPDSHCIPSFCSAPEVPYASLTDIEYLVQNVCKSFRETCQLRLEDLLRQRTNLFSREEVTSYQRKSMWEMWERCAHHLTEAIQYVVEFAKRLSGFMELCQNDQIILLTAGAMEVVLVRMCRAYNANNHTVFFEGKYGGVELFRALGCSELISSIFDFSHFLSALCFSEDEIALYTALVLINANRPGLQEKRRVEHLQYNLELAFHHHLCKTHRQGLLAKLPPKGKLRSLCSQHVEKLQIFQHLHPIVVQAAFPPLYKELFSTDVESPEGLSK
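Drosophila S2 cells stably expressing Gal4-DBD/mouse RORγ fusion under metallothionein promoter plus UAS-luciferase; compound 1 h, then 700 uM CuSO4 induction for 20 h at ambient temperature; inhibition read as reduced luminescence.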
Numbers without * were called inactive; ? = inconclusive; nt = no result shown; [ ] = remark or other dose. This is a sample that favours compounds with a hit; in the whole collection about 18% have one here. Unless noted, calls follow the shape of the dose curve; as a rule, active = well fitted curve in the direction sought with a large enough effect; inconclusive = small, poorly fitted or top-dose-only effect, or another doubt; inactive = no such curve, though single readings can be large; an effect the other way counts as inactive or inconclusive. Unless noted, % is scaled to controls: 0 for no effect and ±100 for the full control effect.

SMILES	TDP1 cell noCPT	Gal4-VP16 FLuc	DT40 TDP1 CPT	IL-1B inflam inh	LDHA inh	RORgamma inh
O=C(NCc1ccccn1)c1ccccc1NS(=O)(=O)c1ccc2[nH]c(=O)[nH]c2c1	nt	nt	nt	nt	5	nt
CCOc1ccccc1OCCOCCOc1ccccc1[N+](=O)[O-]	10µM*	-1%	-27%	18	-10	?
O=C(Nc1ccccc1C(F)(F)F)c1ccccc1Cl	nt	nt	nt	nt	1	nt
Cc1cc(C(=O)N/N=C/C=C/c2ccccc2)c(C)o1	-22%	11µM*	-19%	-24	-5	7.9µM*
COc1ccc(C2(c3ccc(O)cc3O)CC(c3ccccc3Cl)NC(=S)N2)cc1 (stereo unspecified)	?	-13%	?	-90*	-6	1%
COc1ccc(Nc2nc(C)c(NC(=O)c3cccc(C)c3)c(Nc3ccc(OC)cc3)n2)cc1	nt	nt	nt	nt	-3	nt
O=C(N/N=C/C(Cl)=C/c1ccccc1)c1ccc2c(c1)OCO2	21µM*	nt	?	-16	-23	nt
CCOC1=C2CN(S(=O)(=O)c3ccc(C)cc3)C(c3cccc(Cl)c3)CC2N(S(=O)(=O)c2ccc(C)cc2)C(c2ccncc2)C1 (stereo unspecified)	16µM*	nt	15µM*	6	-7	nt
COc1ccc2c(c1)c(C(=O)N/N=C/c1ccc(OC)c(OC)c1)c(C)n2C	12µM*	-2%	18µM*	-11	-1	6%
COC(=O)C1(C)CCCC2(C)C3CCC(C(C)C)C(CO)C3C(CO)CC12 (stereo unspecified)	?	nt	?	-60*	6	nt
O=C(CSc1nccn1-c1cccc(Cl)c1)Nc1ccc2c(c1)OCO2	-25%	nt	?	nt	-5	nt
O=C(Nc1nccs1)c1cccc2ccccc12	0%	-25%	-7%	34	-9	?
NS(=O)(=O)c1ccc(NC(=O)CCN(Cc2cccs2)C2CC2)cc1	nt	nt	nt	nt	-1	nt
CCC(C)(C)n1nnnc1C(c1cc2cc(C)ccc2[nH]c1=O)N1CCCC1 (stereo unspecified)	-12%	nt	-13%	22	6	-7%[0.365 µM]
COC(=O)c1[nH]c2ccccc2c1NC(=O)CN1CCN(c2cccc(OC)c2)C(C)C1 (stereo unspecified)	18µM*	2%	23µM*	-11	4	18%
COc1ccc2nc(SCC(=O)N3CCCCCC3)c(C#N)cc2c1	16µM*	-15%	?	?	-4	19%
COc1cc(C(c2c(C)[nH][nH]c2=O)c2c(C)[nH][nH]c2=O)ccc1OCc1ccc([N+](=O)[O-])cc1	?	?	?	-28	7	6.3µM*
Fc1ccc(-c2nnn3c2nc(NCc2ccccc2)c2ccccc23)cc1	?	1%	-17%	8	-13	25%
COC(=O)Nc1ccc(S(=O)(=O)N2CCCc3cccc(O)c32)cc1	10µM*	6%	13µM*	56	0	-3%
CC(=O)c1c(C)[nH]c(C(=O)Cn2c(=O)c3c(ncn3CC(C)C)n(Cc3ccccc3)c2=O)c1C	nt	nt	nt	nt	7	nt
Cc1cccc(N(Cc2ccccc2)C(=O)Cc2ccc(S(=O)(=O)N3CCOCC3)s2)c1	23µM*	nt	?	-4	-5	nt
O=C(NCCN1CCN(C(=O)c2ccc(Cl)c(Cl)c2)CC1)c1ccc(Cl)c(Cl)c1	nt	nt	nt	nt	-7	nt
O=C(NCCN1C(=O)S/C(=C\c2ccc(OC(F)F)cc2)C1=O)[C@@H]1CCCN1C(=O)c1cccs1	?	5%	?	?	-5	-8%
COc1ccccc1C1(CC(=O)Nc2nccs2)CCOC(C(C)C)C1 (stereo unspecified)	4.6µM*	-8%	5.2µM*	39	-1	11µM*
COc1ccc(CC(=O)Nc2nc(-c3cccnc3)cs2)cc1	26µM*	-1%	?	17	-6	?
SMILES	TDP1 cell noCPT	Gal4-VP16 FLuc	DT40 TDP1 CPT	IL-1B inflam inh	LDHA inh	RORgamma inh
COc1cc([C@H]2[C@@H](C(=O)O)c3ccccc3C(=O)N2Cc2ccc(F)cc2)cc(OC)c1OC	nt	nt	nt	nt	-2	nt
COc1ccc(CCN2C(=O)COc3ccccc3C2C(=O)Nc2ccc3c(c2)OCCO3)cc1OC (stereo unspecified)	21µM*	nt	?	16	-4	nt
CCOc1ccccc1NC(=O)/C=C/c1ccc(S(=O)(=O)N2CCOCC2)cc1	?	nt	?	-7	2	nt
O=c1[nH]c2ccccc2nc1/C=C/c1ccccc1	-26%	-8%	?	32	-6	-1%
CCCC1=[N+](CC(=O)c2ccc(Br)cc2)CCn2cccc21	?	0%	0%	-11	-2	5%
CCN(Cc1ccc(C#CCCO)cc1)CC1CCCN(CCc2cccc(F)c2)C1 (stereo unspecified)	21µM*	1%	?	-23	-3	-38%
CCC1CCCCN1C(=O)CCn1cnc2c1c(=O)n(C)c(=O)n2C (stereo unspecified)	nt	nt	nt	nt	0	nt
CC(C)(C)c1ccc(C(=O)NCc2cccnc2)cc1	?	4%	-19%	16	-4	?
Nc1ccccc1OCCCc1ccccc1	nt	nt	nt	nt	-1	nt
O=C(CCCOc1ccccc1)N1CCN(c2ccc(F)cc2)CC1	18µM*	2%	?	-16	-9	?
CC(=O)c1ccc(NC(=S)N2c3ccccc3CC2C)cc1 (stereo unspecified)	-6%	0%	-27%	7	-1	?
CS(=O)(=O)c1ccc(C(=O)Nc2ccc(-c3nc4ccccc4[nH]3)cc2)cc1	?	-8%	?	6	-6	-35%
COc1nnc(-c2ccc(N3CCCCC3)c(NC(=O)c3ccc(C)cc3)c2)c2ccccc12	-14%	nt	-29%	nt	-13	nt
CCOc1ccc(-c2nc(CSCC(=O)NC3CC3)c(C)o2)cc1	?	?	?	10	-4	8.9µM*
CCCCC(=O)N(C)c1c(CC)nc2c(OCCOC)cccn12	0%	nt	-14%	-2	-2	nt
O=C(Nc1ccccc1)c1cc(S(=O)(=O)NCc2ccncc2)ccc1Cl	8.2µM*	?	9.2µM*	3	5	?
Cc1cccc(NC(=O)c2nc(S(C)(=O)=O)ncc2Cl)c1	0.92µM*	nt	0.65µM*	nt	-4	nt
